Results: PubChem BioAssay (NCATS)
Results filed as inconclusive are left out. Activity calls are given as the source filed them. Unless noted, calls come from the whole dose curve; as a rule, active = well fitted cell-killing curve with a large enough effect; inconclusive = small, poorly fitted or top-dose-only effect, or effect the other way; inactive = no such curve, though single readings can be large or run the other way.

Legend:
[1] = Quantitative High-Throughput drug screen in 47 multiple myeloma cell lines against the NCATS MIPE library collection: UTMC2_PLB cell viability assay (AID 1919868); note: nearly all actives have a fitted effect of over 55% in size; note: potency is the fitted concentration of half-maximal effect
Summary of the method: (§1)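 Myeloma cells (500/well) treated with MIPE 4.0 compounds for 48 h at 37 °C, 5% CO2. Viability read as ATP via CellTiter-Glo luminescence after 5 min at RT; DMSO-only wells = 100%, media-only = 0% viability.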

[2] = Quantitative High-Throughput drug screen in 47 multiple myeloma cell lines against the NCATS MIPE library collection: PE2_PLB cell viability assay (AID 1919869); note: nearly all actives have a fitted effect of over 35% in size; note: potency is the fitted concentration of half-maximal effect
Summary of the method: as §1

[3] = Quantitative High-Throughput drug screen in 47 multiple myeloma cell lines against the NCATS MIPE library collection: PCM6_Riken cell viability assay (AID 1919870); note: nearly all actives have a fitted effect of over 30% in size; note: potency is the fitted concentration of half-maximal effect
Summary of the method: as §1

[4] = Quantitative High-Throughput drug screen in 47 multiple myeloma cell lines against the NCATS MIPE library collection: OPM2_DSMZ cell viability assay (AID 1919872); note: nearly all actives have a fitted effect of over 30% in size; note: potency is the fitted concentration of half-maximal effect
Summary of the method: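 Relative luminescence from CellTiter-Glo served as the viability signal, referenced to DMSO-treated (100%) and cell-free medium (0%) controls. Treatment lasted 48 hours at 37C with 500 cells per well.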

[5] = Quantitative High-Throughput drug screen in 47 multiple myeloma cell lines against the NCATS MIPE library collection: KMS11_JCRBsus cell viability assay (AID 1919873); note: nearly all actives have a fitted effect of over 50% in size; note: potency is the fitted concentration of half-maximal effect
Summary of the method: as §1

[6] = qHTS drug screen for cell cycle checkpoint inhibitors in PARPi-resistant BRCA-mutant ovarian cancer cell lines. (AID 1963452; calls by dose curve); settings: PEO1/OlaR viability, CellTiter-Glo luminescence, 96 h, stronger effect = lower value
Summary of the method: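 PEO1, PEO4 and PEO1/OlaR ovarian cancer cells, 600 per well, exposed 96 h at 37C to a dilution series. Viability read by CellTiter-Glo luminescence, normalized to DMSO and empty wells; activity summarized as Z-AUC.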

[7] = Quantitative High-Throughput drug screen in 47 multiple myeloma cell lines against the NCATS MIPE library collection: RPMI8226_ATCC cell viability assay (AID 1919871); note: nearly all actives have a fitted effect of over 30% in size; note: potency is the fitted concentration of half-maximal effect
Summary of the method: as §1

[8] = Quantitative High-Throughput drug screen in 47 multiple myeloma cell lines against the NCATS MIPE library collection: KMS28BM_JCRB cell viability assay (AID 1919874); note: nearly all actives have a fitted effect of over 35% in size
Summary of the method: as §1

[9] = qHTS for identification of novel therapeutic agents for treatment of microphthalmiaassociated transcription factor (MiT) renal cell carcinoma (RCC) (AID 1963991); settings: CellTiter-Glo, 48 h, stronger effect = lower value
Summary of the method: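 Three TFE3-fusion RCC cell lines (UOK109, UOK124, UOK145), 500 cells/well, were exposed to the 1912-compound MIPE 4.0 library for 48 hours at 37 C. Viability was read by CellTiter-Glo luminescence, normalised to DMSO (100%) and empty wells (0%), with 11-concentration curve fits.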

[10] = measured here: PEO1 parental Z-AUC
[11] = TFE3-RCC UOK109 viability, measured here: UOK109 Z-AUC
[12] = TFE3-RCC viability, measured here: UOK124 Z-AUC
[13] = TFE3-RCC viability, measured here: UOK145 Z-AUC

Row | SMILES | Potency [1] | Potency [2] | Potency [3] | Potency [4] | Potency [5] | Z-AUC [6] | Z-AUC [6, 10] | Z-AUC ([6]; measured here: PEO4 Z-AUC) | Potency [7] | Potency [8] | z-score [9, 11] | z-score [9, 12] | z-score [9, 13]
1 | CC(C)NCC(O)c1ccc(NS(C)(=O)=O)cc1 (stereo not drawn) | inactive | inactive | inactive | inactive | inactive | -0.911 (inactive) | 1.13 | 0.42 | – | – | – | – | –
2 | CC(C)(C)NC(=O)[C@H]1CC[C@H]2[C@@H]3CC[C@H]4NC(=O)C=C[C@]4(C)[C@H]3CC[C@]12C | 1.66 µM (active) | 1.32 µM (active) | 0.59 µM (active) | inactive | inactive | 1.47 (inactive) | 1.04 | 1.46 | inactive | – | – | – | –
3 | COc1ccc(C(=O)CC(=O)c2ccc(C(C)(C)C)cc2)cc1 | 3.72 µM (active) | 5.26 µM (active) | 0.935 µM (active) | – | inactive | 1.49 (inactive) | 0.772 | 1.06 | – | – | – | – | –
4 | CC(=O)Oc1ccccc1C(=O)Nc1ncc([N+](=O)[O-])s1 | 13.6 µM (active) | 13.6 µM (active) | 27 µM (active) | – | 17.1 µM (active) | 0.99 (inactive) | 0.864 | 0.834 | 19.1 µM (active) | – | – | – | –
5 | OCc1ccc(-c2nn(Cc3ccccc3)c3ccccc23)o1 | – | inactive | inactive | inactive | inactive | 0.562 (inactive) | 1.06 | 0.997 | 4.18 µM (active) | inactive | – | – | –
6 | Oc1c(Cl)cc(Cl)c2cccnc12 | 11.8 µM (active) | 9.35 µM (active) | 9.35 µM (active) | 26.4 µM (active) | 18.7 µM (active) | 0.201 (inactive) | -0.0999 | -0.27 | 18.7 µM (active) | – | – | – | –
7 | CC(C)(C#N)c1cc(Cn2cncn2)cc(C(C)(C)C#N)c1 | – | inactive | inactive | inactive | inactive | 1.1 (inactive) | 1.39 | 1.04 | inactive | inactive | 0.558 | 0.63 | 0.487
8 | CCCc1cc(C(N)=S)ccn1 | – | inactive | inactive | inactive | inactive | 1.52 (inactive) | 1.53 | 1.99 | inactive | inactive | 1.43 | 0.537 | 0.979
9 | COc1cc(NCc2ccc3nc(N)nc(N)c3c2C)cc(OC)c1OC | 0.743 µM (active) | 1.66 µM (active) | 4.69 µM (active) | 18.7 µM (active) | 2.64 µM (active) | 0.262 (inactive) | 0.153 | -0.254 | 16.6 µM (active) | – | – | – | –
10 | COc1cc(NS(=O)(=O)c2ccc(N)cc2)nc(OC)n1 | – | inactive | inactive | inactive | inactive | – | – | – | inactive | – | – | – | –
